Compound activity (PubChem)
GSH fluor: compound fluoresces at 488/530 nm on GSH beads | AID 1776 | hit rate 0.25% among 190,000 | fluorescence (KMESF) at 10 µM | GSH beads flow cytometry, compound fluorescence 488/530 nm; active compounds read high; in the data active = fluorescence above about 89;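 also: glutathione beads carrying GST-tagged Bcl family fusion proteins plus one bare bead set; values are compound well signal with DMSO vehicle wells as background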
RGS16-Gao: regulators of human RGS16-Galphao interaction; binding response (% of control), % at 10 µM; O15492+P09471; AID 1441; hit rate 0.38% among 220,000; bead-based flow cytometry RGS16-Galphao binding, fluorescence; actives lie on both sides; call rule not given here;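 also: Galphao activated by GDP with aluminum fluoride before binding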
Target sequence (O15492 whole entry, looked up): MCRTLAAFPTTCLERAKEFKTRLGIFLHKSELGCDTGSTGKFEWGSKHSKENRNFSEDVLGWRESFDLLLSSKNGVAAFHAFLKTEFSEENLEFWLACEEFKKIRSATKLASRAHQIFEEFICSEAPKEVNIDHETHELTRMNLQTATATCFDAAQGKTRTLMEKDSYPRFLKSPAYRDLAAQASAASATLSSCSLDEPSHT
Target sequence (P09471 whole entry, looked up): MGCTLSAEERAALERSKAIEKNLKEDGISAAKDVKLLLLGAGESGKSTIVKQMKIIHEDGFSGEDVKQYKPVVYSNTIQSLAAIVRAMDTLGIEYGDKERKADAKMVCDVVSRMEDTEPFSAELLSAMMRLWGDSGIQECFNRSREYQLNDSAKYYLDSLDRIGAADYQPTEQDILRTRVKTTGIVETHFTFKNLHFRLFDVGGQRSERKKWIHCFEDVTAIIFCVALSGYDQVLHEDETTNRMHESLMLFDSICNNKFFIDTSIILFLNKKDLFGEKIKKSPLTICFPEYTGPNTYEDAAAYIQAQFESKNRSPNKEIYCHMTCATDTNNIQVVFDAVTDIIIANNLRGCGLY
RGS8-Gao reg: modulates binding of RGS8 to human Galphao; P09471; multiplexed bead flow cytometry; actives lie on both sides; response (percent of control binding), % at 10 µM; hit rate 0.34% among 220,000; AID 1423; in the data active = response below about 60% or above about 140%; inactive = in between;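 also: Galphao activated as the GDP aluminium fluoride complex binding bead-coupled RGS8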
Avidin fluor: compound fluoresces at 488/530 nm on avidin beads; compound fluorescence 488/530 nm, flow cytometry; active compounds read high; fluorescence (KMESF) at 10 µM; hit rate 0.38% among 220,000; AID 1775; in the data active = fluorescence above about 47
RGS7-Gao reg: human RGS7-Galphao interaction regulation; binding response (% of control), % at 10 µM; hit rate 0.35% among 220,000; Multiplexed bead flow cytometry, RGS7-Galphao binding; actives lie on both sides; P09471; in the data active = binding response below about 49% or above about 150%; inconclusive = no clear call, values can overlap the other calls; inactive = in between;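 also: fluorescent Galphao held in activated GDP-AlF4 state binding bead-coupled RGS7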
RGS4-Gao reg: human RGS4-Galphao interaction regulation. P09471. Multiplexed bead flow cytometry, RGS4-Galphao binding; actives lie on both sides. binding response (% of control), % at 10 µM. hit rate 0.33% among 220,000. AID 1415; in the data active = binding response below about 49% or above about 150%; inactive = in between;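 also: fluorescent Galphao activated with aluminum fluoride binding bead-coupled RGS4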
Starred values were filed as active, the others as inactive; ? = inconclusive; nt = no result given; [ ] = another dose, or the depositor's remark. Compounds with a hit are over-represented: about 1.2% of the library has one in this group of screens.

SMILES	GSH fluor	RGS16-Gao	RGS8-Gao reg	Avidin fluor	RGS7-Gao reg	RGS4-Gao reg
Cn1cnc(S(=O)(=O)Nc2ccccc2C(=O)NCC2CC2)c1	nt	108	108	6	?	110
COC(=O)CCNS(=O)(=O)c1ccc2ccccc2c1	6	76	90	66*	130	106
COc1ccc(C)cc1NC(=O)Nc1ccccc1	57	98	101	13	104	104
COCCCNC(=O)CSC1=Nc2ccccc2C2=NC(Cc3c[nH]c4ccccc34)C(=O)N12 (configuration not stated)	24	108	102	7	104	102
Nc1c(C(=O)NCc2ccco2)sc2nc(N3CCOCC3)c3c(c12)CCCC3	9	105	99	62*	114	104
C/C(Cc1ccccc1)=N\NC(=O)CNC(=O)c1ccccc1O	nt	103	102	7	?	104
O=C(O)C1CCCCC1C(=O)Nc1ccc(Cl)cc1Cl (configuration not stated)	14	90	98	12	91	90
CCN=C1S/C(=C\c2ccc(OC)c(OCC)c2)C(=O)N1CC	106*	121	108	8	108	109
C#CC1(NC(=O)NC(C)C)CCCCC1	12	99	104	21	96	100
Cc1cc(C)n2c(SCCC(C)C)nnc2n1	255*	119	110	9	107	111
CCCCn1c(=O)[nH]c(=O)c2c(C(=O)OCC)cc(-c3ccc(OC(F)F)cc3)nc21	15	104	102	10	103	105
COC(=O)c1cccc(NC(=O)c2nn(C)c(=O)c3ccccc23)c1	185*	114	104	9	102	107
Cc1ccc(CNC(=O)c2cnc(-c3ccccn3)nc2C(F)(F)F)cc1	276*	99	102	7	102	105
Cc1cc(N2CCC(C)CC2)nc(-c2ccccc2O)n1	nt	99	99	7	?	102
COc1ccc(N2CCN(CC(=O)NC(=O)NC(C)(C)C)CC2)cc1	11	111	105	24	106	109
O=C(Nc1ccc(O)c(C(=O)O)c1)Oc1ccccc1	nt	94	99	2	?	101
CCCN(CCC)C1CC(=O)N(Cc2ccccc2)C1=O (configuration not stated)	19	104	103	58*	113	103
CCOC(=O)c1[nH]c2ccccc2c1NC(=O)CCN1CCN(C(=O)OCC)CC1	36	98	99	132*	136	112
O=C1C2C3CCC(C3)C2C(=O)N1Cc1ccccc1 (configuration not stated)	9	70	94	10	100	100
Clc1cccc(-c2cc3nc4c(c(N5CCN(c6cnccn6)CC5)n3n2)CCCC4)c1	104*	104	77	3	74	67
Cc1ccc(OCCN2C(=O)c3ccccc3C2=O)c(C)c1	51	89	100	9	92	90
O=C(O)CCC(=O)NNc1nc2ccccc2nc1-c1ccccc1	25	103	105	10	101	102
Cc1cc(C(F)(F)F)n(-c2nc(C(=O)NNS(=O)(=O)c3ccccc3[N+](=O)[O-])cs2)n1	13	97	97	7	95	95
O=C1c2cc(S(=O)(=O)NCCCO)ccc2-c2ccc(S(=O)(=O)NCCCO)cc21	251*	122	107	6	103	105
COc1cc(CN2CCN(c3cccc(C)c3C)CC2)cc(Br)c1O	272*	106	103	8	102	102
SMILES	GSH fluor	RGS16-Gao	RGS8-Gao reg	Avidin fluor	RGS7-Gao reg	RGS4-Gao reg
CC1CCC2(CC1)NC(CO)(CO)CO2 (configuration not stated)	22	70	94	15	97	98
COc1ccc2[nH]c(=O)c(CN(Cc3nnnn3Cc3ccc(F)cc3)CC3CCCO3)cc2c1 (configuration not stated)	12	104	100	105*	144	108
COc1ccc(N2CCN(C(=O)COc3ccc4ccccc4c3)CC2)cc1	17	104	103	53*	106	105
O=C(CSc1nnnn1C1CCCCC1)Nc1ccc(F)cc1	22	102	103	5	108	104
CCC(C)NC(=O)C1c2cc(OC)c(OC)cc2C(=O)N(C)C1c1cccs1 (configuration not stated)	22	104	100	67*	116	106
COCCN1C(=O)c2ccccc2C(C(=O)NCc2ccco2)C1c1c[nH]c2ccccc12 (configuration not stated)	24	99	97	47*	101	99
COC(Cn1c2c(c3cc(C)ccc31)CCCC2NCc1ccccc1)OC (configuration not stated)	nt	104	101	8	?	101
Nc1ccc(N2CCN(C(=O)c3cccs3)CC2)cc1	46	85	92	3	85	83
Cc1sc2cc3c(c(C(=O)c4ccccc4)[n+]2c1C)-c1cccc2cccc-3c12	8	100	99	5	110	108
COc1ccc(-n2c(C)cc(C(=O)CSc3nn4c(=O)c(C(C)(C)C)nnc4s3)c2C)cc1	23	110	103	57*	113	103
CC(C)CNC(=O)c1ccccc1NC(=O)c1ccc(CN2CCOCC2)cc1	19	102	102	48*	102	97
COc1ccc(OC(C)C(=O)N2CCCc3ccccc32)cc1 (configuration not stated)	14	94	96	8	?	95
CS(=O)(=O)N(Cc1ccccc1)c1ccc(C(=O)NCCSCc2ccco2)cc1	88*	103	100	6	96	92
CCN(CC)CCCN(Cc1cc2cc3c(cc2[nH]c1=O)OCCO3)C(=O)Nc1ccccc1	14	103	98	54*	106	102
Cc1nc2ccccc2n1CC(O)Cn1c(C(F)(F)F)nc2ccccc21 (configuration not stated)	11	-16*	7.0*	-3	-8.4*	-28*
Cc1ccc(C(=O)CNc2ccc(Cl)cc2)cc1	12	104	103	8	107	103
O=C(O)Cc1csc(NC(=O)c2ccco2)n1	276*	96	98	7	103	101
COc1ccc(N(C(=O)Cn2nnc3ccccc32)C(C(=O)NCc2ccco2)c2ccc(C)o2)cc1 (configuration not stated)	252*	85	100	6	102	99
CC(C)Nc1cc(C(F)(F)F)nc(-c2ccccn2)n1	33	160	95	332*	274*[activator]	153*[activator]
O=C(NNS(=O)(=O)c1ccc(F)cc1)c1ccc(S(=O)(=O)N2CCCCC2)cc1	8	112	101	4	101	103
